Legend:
Assay in all cases: DAPPL (digital affinity profiling via proximity ligation, sequencing); 10 mM Tris-HCl pH 7.5, 50 mM NaCl, 1 mM DTT, 4% glycerol, room temperature, 30 min; GST-TFs on glutathione beads, 16-mer random dsDNA library, 0.1% formaldehyde crosslink after washing; high values mean tight binding
Settings in all cases: protein: recombinant; tags: N-terminal GST; dsDNA, one strand shown
[1] = molecular target: T1, FLI1 (Homo sapiens, UniProt Q01543 1-452)
T1 sequence: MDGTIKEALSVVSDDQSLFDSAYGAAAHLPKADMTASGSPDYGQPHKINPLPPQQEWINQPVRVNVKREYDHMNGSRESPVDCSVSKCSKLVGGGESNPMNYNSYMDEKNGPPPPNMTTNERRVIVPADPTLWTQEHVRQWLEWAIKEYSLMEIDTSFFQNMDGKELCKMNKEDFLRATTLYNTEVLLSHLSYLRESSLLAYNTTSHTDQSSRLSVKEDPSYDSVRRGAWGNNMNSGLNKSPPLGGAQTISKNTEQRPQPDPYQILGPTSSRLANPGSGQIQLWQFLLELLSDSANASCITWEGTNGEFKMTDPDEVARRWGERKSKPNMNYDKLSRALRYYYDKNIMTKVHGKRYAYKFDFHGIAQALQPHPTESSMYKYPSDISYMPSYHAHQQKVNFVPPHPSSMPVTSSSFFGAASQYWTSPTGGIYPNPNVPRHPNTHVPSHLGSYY
Outline: (§1)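 Binding signal is given per hexamer as its read frequency for a factor divided by its frequency in the tag-only sample. GST-fused human transcription factors were expressed in yeast, captured on glutathione beads, barcoded with DNA and pooled with that sample, then incubated with 200 nmole of a 16-mer random double-stranded DNA library in Tris/NaCl/DTT/glycerol buffer for 30 min at room temperature. The pools were then washed, crosslinked, proximity-ligated, amplified by PCR and sequenced on an Illumina NextSeq500.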

[2] = molecular target: T2, GABPA (Homo sapiens, UniProt Q06546 1-454)
T2 sequence: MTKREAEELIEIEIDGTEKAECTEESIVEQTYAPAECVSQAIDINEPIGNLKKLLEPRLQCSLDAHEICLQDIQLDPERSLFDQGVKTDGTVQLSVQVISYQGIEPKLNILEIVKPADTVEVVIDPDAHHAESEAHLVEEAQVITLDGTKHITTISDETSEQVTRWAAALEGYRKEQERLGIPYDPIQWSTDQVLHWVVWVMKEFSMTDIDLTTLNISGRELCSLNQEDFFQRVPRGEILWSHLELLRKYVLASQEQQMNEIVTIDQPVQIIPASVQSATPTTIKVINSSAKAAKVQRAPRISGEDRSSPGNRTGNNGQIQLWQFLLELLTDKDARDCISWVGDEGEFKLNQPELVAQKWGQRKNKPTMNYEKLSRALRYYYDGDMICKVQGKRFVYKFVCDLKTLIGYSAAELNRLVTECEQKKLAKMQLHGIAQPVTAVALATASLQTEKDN
Outline: as §1

[3] = molecular target: T3, ERG (Homo sapiens, UniProt P11308 1-479)
T3 sequence: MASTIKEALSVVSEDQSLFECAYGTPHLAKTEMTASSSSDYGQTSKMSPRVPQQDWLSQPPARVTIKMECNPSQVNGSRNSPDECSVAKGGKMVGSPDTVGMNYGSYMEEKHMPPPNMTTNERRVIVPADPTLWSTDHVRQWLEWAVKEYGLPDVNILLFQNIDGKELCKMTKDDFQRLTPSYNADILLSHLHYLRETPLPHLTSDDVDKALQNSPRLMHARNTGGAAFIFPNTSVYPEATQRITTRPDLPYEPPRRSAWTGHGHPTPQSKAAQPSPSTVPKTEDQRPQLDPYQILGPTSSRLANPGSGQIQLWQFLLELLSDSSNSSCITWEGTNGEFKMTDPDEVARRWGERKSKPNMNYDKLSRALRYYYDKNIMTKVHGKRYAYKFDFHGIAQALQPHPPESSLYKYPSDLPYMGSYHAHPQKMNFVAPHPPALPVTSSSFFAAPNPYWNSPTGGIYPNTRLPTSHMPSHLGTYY
Outline: as §1

[4] = molecular target: ELF1 (Homo sapiens, UniProt P32519 1-619)
Outline: as §1

[5] = molecular target: SPI1 (Homo sapiens, UniProt P17947 1-270)
Outline: as §1

[6] = molecular target: T4, FEV (Homo sapiens, UniProt Q99581 1-238)
T4 sequence: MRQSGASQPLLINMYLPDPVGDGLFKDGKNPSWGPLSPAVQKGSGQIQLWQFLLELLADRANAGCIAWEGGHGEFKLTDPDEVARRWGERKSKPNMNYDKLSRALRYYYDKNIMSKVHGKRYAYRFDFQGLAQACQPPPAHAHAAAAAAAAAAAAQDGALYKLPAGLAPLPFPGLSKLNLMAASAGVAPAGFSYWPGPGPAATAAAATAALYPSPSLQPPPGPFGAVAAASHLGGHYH
Outline: as §1

[7] = molecular target: ETV5 (Homo sapiens, UniProt P41161 1-510)
Outline: as §1

[8] = molecular target: T5, SPIC (Homo sapiens, UniProt Q8N5J4 1-248)
T5 sequence: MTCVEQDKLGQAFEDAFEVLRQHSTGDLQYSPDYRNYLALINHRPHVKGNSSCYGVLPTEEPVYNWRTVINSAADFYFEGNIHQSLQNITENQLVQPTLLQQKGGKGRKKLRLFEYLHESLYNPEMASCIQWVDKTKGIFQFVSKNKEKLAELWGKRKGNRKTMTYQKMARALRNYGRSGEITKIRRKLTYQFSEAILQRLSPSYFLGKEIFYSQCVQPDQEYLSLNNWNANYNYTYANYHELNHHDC
Outline: as §1

[9] = molecular target: ELF4 (Homo sapiens, UniProt Q99607 1-663)
Outline: as §1

[10] = molecular target: ETV1 (Homo sapiens, UniProt P50549 1-477)
Outline: as §1

[11] = molecular target: T6, ETS2 (Homo sapiens, UniProt P15036 1-469)
T6 sequence: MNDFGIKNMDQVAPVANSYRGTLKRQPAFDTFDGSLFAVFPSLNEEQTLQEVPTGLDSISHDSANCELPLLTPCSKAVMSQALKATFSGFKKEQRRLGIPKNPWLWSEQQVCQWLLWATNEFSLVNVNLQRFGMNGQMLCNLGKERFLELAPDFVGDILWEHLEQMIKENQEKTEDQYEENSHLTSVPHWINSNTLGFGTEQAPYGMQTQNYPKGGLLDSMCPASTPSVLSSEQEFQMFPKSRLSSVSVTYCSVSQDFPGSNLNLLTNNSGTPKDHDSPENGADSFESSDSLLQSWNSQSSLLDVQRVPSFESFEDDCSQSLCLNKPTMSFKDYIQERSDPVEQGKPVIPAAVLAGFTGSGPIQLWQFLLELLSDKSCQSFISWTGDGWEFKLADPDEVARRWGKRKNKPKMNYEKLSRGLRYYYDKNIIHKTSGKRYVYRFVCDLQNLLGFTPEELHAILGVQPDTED
Outline: as §1

[12] = molecular target: T7, ETV3 (Homo sapiens, UniProt P41162-2 1-143)
T7 sequence: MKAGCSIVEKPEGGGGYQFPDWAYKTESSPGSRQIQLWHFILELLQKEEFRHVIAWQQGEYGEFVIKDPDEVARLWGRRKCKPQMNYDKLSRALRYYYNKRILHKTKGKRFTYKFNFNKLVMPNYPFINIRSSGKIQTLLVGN
Outline: as §1

Chain of ELF4 (Q99607 whole entry): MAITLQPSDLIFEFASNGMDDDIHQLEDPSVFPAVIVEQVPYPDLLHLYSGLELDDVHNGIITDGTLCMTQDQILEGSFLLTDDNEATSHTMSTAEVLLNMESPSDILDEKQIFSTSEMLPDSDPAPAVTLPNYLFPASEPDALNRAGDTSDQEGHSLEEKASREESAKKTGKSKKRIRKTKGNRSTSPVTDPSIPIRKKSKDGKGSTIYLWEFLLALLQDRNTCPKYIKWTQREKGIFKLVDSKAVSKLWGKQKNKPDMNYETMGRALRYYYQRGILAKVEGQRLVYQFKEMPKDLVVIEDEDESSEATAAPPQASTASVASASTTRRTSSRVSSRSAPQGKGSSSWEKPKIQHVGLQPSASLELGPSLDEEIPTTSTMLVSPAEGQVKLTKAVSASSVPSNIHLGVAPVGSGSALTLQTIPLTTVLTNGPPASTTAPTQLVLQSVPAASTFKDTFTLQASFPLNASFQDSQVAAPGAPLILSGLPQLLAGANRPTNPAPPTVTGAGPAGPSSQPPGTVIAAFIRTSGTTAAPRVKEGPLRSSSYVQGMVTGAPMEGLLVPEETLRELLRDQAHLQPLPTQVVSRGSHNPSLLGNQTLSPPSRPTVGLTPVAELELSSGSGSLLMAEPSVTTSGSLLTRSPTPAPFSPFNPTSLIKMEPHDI
Chain of ELF1 (P32519 whole entry): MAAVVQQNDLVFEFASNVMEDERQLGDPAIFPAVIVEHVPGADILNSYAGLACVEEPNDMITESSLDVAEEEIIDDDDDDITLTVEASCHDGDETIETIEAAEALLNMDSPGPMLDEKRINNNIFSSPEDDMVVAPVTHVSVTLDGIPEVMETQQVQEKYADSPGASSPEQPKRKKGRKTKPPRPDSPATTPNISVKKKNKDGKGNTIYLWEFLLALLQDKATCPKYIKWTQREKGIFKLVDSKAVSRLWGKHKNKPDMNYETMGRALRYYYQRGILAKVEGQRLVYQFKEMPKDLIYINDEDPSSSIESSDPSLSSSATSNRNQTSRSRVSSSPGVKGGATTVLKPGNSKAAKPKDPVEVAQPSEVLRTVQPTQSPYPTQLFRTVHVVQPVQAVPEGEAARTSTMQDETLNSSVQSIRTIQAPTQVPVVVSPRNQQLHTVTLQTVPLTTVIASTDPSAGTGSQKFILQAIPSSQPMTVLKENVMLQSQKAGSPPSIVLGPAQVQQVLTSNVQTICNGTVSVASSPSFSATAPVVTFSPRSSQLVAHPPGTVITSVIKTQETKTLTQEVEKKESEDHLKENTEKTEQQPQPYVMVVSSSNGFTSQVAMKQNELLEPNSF
Chain of ETV5 (P41161 whole entry): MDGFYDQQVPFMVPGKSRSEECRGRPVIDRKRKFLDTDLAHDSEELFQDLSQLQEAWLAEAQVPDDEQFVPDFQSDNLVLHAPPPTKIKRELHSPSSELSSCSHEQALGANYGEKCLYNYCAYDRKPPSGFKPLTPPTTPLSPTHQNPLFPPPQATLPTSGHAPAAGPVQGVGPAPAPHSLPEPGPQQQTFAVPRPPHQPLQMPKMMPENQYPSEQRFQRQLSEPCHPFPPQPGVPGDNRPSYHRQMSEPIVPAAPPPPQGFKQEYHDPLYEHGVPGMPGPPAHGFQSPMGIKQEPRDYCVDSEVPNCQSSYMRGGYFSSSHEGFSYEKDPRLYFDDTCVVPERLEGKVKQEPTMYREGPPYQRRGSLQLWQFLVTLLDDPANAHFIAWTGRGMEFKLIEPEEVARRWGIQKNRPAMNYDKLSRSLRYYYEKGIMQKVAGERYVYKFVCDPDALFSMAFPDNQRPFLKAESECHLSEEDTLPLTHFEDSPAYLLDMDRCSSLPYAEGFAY
Chain of ETV1 (P50549 whole entry): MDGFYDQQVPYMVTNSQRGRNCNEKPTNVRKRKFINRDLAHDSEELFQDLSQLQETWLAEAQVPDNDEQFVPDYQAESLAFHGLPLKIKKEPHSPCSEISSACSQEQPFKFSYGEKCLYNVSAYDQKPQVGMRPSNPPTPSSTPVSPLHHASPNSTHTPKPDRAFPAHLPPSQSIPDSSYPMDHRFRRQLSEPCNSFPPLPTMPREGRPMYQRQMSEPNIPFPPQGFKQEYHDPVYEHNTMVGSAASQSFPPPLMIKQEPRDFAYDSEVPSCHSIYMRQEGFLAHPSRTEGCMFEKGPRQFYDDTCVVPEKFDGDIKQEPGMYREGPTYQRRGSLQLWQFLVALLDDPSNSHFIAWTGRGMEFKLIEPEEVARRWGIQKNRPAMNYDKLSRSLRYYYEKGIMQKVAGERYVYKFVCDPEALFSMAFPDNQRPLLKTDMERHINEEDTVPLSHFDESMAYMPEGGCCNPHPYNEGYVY

Sequence: GGCCCC
- binding signal [1]: 1.02 fold enrichment (6-mer frequency, TF over GST control)
- binding signal [2]: 1.03 fold enrichment (6-mer frequency, TF over GST control)
- binding signal [3]: 1.04 fold enrichment (6-mer frequency, TF over GST control)
- binding signal [4]: 1.02 fold enrichment (6-mer frequency, TF over GST control)
- binding signal [5]: 1.03 fold enrichment (6-mer frequency, TF over GST control)
- binding signal [6]: 1.06 fold enrichment (6-mer frequency, TF over GST control)
- binding signal [7]: 1.02 fold enrichment (6-mer frequency, TF over GST control)
- binding signal [8]: 1.01 fold enrichment (6-mer frequency, TF over GST control)
- binding signal [9]: 1 fold enrichment (6-mer frequency, TF over GST control)
- binding signal [10]: 1.03 fold enrichment (6-mer frequency, TF over GST control)
- binding signal [11]: 1.03 fold enrichment (6-mer frequency, TF over GST control)
- binding signal [12]: 1.05 fold enrichment (6-mer frequency, TF over GST control)

— article PMC7862700, “An all-to-all approach to the identification of sequence-specific readers for epigenetic DNA modifications on cytosine”
